Assay outcomes: PubChem, National Center for Advancing Translational Sciences (NCATS)
The list is not random: actives were taken first. Their share in the collection is about 2%.
TDP43 rescue: qHTS of TDP-43 Inhibitors. TDP-43 expressing yeast growth rescue, BacTiter-Glo, 24 h. Potency, µM (doses to about 46.1 µM), for the others: at the top dose growth rescue (activation), usual class: activators. 410,000 compounds, 1.8% hits; further: potency means the concentration at half of the fitted maximal effect; % of control where 0% means no effect; nearly all actives have a fitted effect of over 50% in size
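Cell-based yeast growth screen: TDP-43 expression induced in galactose, inoculum OD600=0.02 after raffinose pregrowth to mid-log. Read-out BacTiter-Glo luminescence at 24 hr, 30 deg C; inhibition of toxicity seen as signal increase.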
Abeta rescue: qHTS for compounds that reverse cellular toxicity of Amyloid beta (A-beta) peptide in yeast: Primary Screen | yeast expressing A-beta42, growth rescue, OD600, 48 h; response scale: 0% DMSO, 100% iron-clioquinol control | Potency, µM (doses to about 46.1 µM), hits mostly activators | 410,000 compounds, 0.063% hits; further: potency means the concentration at half of the fitted maximal effect; nearly all actives have a fitted effect of over 55% in size
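Yeast A-beta toxicity model in growth medium with pinned compounds, 48 h at 30 C; growth read as absorbance at 600 nm. Normalized to FeCl3/clioquinol equimolar mix (positive) and DMSO (negative).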
IDH1 R132H inh: qHTS for Inhibitors of mutant isocitrate dehydrogenase 1 (IDH1): qHTS; Isocitrate dehydrogenase [NADP] cytoplasmic (Homo sapiens), O75874; IDH1-R132H enzyme, NADPH consumption, diaphorase/resazurin fluorescence; Potency, µM (doses to about 76.6 µM), without a hit: at the highest dose activity change, negative = inhibition, hits mostly inhibitors; 390,000 compounds, 0.093% hits; AID 602179, 2012; further: potency means the concentration at half of the fitted maximal effect; on the % scale 0 is the no-effect control and ±100 the full control effect; nearly all actives have a fitted effect of over 65% in size
Target sequence (O75874 whole entry R132H, stated change not applied): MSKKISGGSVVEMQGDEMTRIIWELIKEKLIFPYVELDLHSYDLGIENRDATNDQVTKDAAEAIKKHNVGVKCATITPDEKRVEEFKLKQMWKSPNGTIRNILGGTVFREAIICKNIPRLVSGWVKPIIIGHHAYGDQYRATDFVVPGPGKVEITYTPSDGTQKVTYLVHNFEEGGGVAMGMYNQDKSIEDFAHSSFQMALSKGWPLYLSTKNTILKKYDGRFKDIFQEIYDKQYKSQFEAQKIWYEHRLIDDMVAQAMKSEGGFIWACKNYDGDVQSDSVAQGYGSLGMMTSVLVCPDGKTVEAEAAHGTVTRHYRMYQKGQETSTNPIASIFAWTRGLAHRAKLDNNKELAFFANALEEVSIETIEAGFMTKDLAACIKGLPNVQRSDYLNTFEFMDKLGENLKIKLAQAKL
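IDH1-R132H (0.5 ug/mL dispensed) in pH 7.5 Tris buffer was preincubated 30 min with compound, then given a substrate mix of 0.016 mM NADPH and 2 mM alpha-KG for 80 min at room temperature; remaining NADPH was read by diaphorase/resazurin fluorescence.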
FUS yeast rescue: qHTS for Suppressors of FUS Proteinopathy: Primary screen using FUS-linked yeast assay. S. cerevisiae FUS-expressing, growth rescue, OD600, 24 h. Potency, µM (titrated, usually from 76.6 µM), hits mostly activators. 390,000 compounds, 0.24% hits. AID 1347120, 2019;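 further: potency means the concentration at half of the fitted maximal effect; plate controls were DMSO vehicle for no effect and reference control for full effect; nearly all actives have a fitted effect of over 55% in size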
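Yeast FUS proteinopathy model; galactose-induced FUS (2%), starting OD 0.005. Cpds in dilution series, 24hr, 30C, 99% humidity. Abs 600 nm growth. Pos ctrl CP55940 (top 92uM final); neg ctrl DMSO.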
LDHA block: qHTS assay for inhibitors of human lactate dehydrogenase; purified LDHA, NADH/diaphorase-resazurin fluorescence; active compounds read low; AID 1347041, 2019; L-lactate dehydrogenase A chain (Homo sapiens), P00338; activity change, % (values are at about 110 or 230 µM); 480,000 compounds, 0.15% hits; in the data active means activity change below about -30%; inconclusive means mostly about -25% to -30%;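 further: plate controls were DMSO wells for no effect and wells without enzyme for full effect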
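LDH5 2 nM; NADH 0.06 mM, pyruvate 0.2 mM; 200 mM Tris pH 7.4, EDTA, Tween-20; 5 min RT. Detection: diaphorase 0.133 mg/mL + resazurin 37 µM, fluorescence ex540/em590 at 0 and 20 min; normalized to enzyme-free and DMSO wells.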
aSyn yeast inh: qHTS of alpha-syn Inhibitors. 370,000 compounds, 0.14% hits. AID 652106, 2013. Potency, µM (titrated, usually from 46.1 µM), without a hit: at the highest dose growth rescue (activation), most hits filed as activators. Yeast expressing alpha-synuclein, growth rescue, BacTiter-Glo, 24 h; further: potency means the concentration at half of the fitted maximal effect; % of control where 0% means no effect; nearly all actives have a fitted effect of over 65% in size
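Screening used galactose-induced yeast with toxic alpha-synuclein levels, exposed to compound for 24 hr at 30 deg C. Cell growth, read with BacTiter-Glo luminescence, gave the measured signal.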
Numbers without * were called inactive; [ ] = another dose, or the depositor's remark. Unless noted, the call rests on the fitted dose curve; in most records, active means well fitted curve in the direction sought with a large enough effect; inconclusive means small, poorly fitted or top-dose-only effect, or another doubt; inactive means no such curve, though single readings can be large; an effect the other way counts as inactive or inconclusive.

Screening Nc1ccccc1SCc1csc(-c2ccc(Cl)cc2)n1 returned TDP43 rescue 12.6µM*, Abeta rescue inactive, IDH1 R132H inh 7.5%, FUS yeast rescue inactive, LDHA block -19.3 and aSyn yeast inh -24.0%.
COc1ccccc1CNc1nc2cc(-c3ccccc3C)sc2c(=O)n1C was read as TDP43 rescue 20µM*, Abeta rescue inactive, FUS yeast rescue inactive, LDHA block -15.2 and aSyn yeast inh inconclusive.
Oc1ccccc1/C=N/NC(=S)NC1CC2C=CC1C2 (stereo not given) was read as TDP43 rescue 15.9%, Abeta rescue 11.2µM*, IDH1 R132H inh 3.4%, FUS yeast rescue inactive, LDHA block 0.8 and aSyn yeast inh 24.0%.
CC(C)(C)C(O)C(Cc1ccccc1Cl)n1cncn1 (stereo not given) was read as TDP43 rescue 35.5µM*, Abeta rescue inactive, IDH1 R132H inh 0.0%, FUS yeast rescue inactive, LDHA block -7.0 and aSyn yeast inh 14.1%.
`O=[N+]([O-])c1cccc(C=NNc2ccc3ccccc3n2)c1O` gave TDP43 rescue inconclusive, Abeta rescue inactive, IDH1 R132H inh 7.9%, LDHA block -8.4 and aSyn yeast inh 2µM*.
Screening COc1ccc(CCC(=O)NCCOc2ccc(Cl)cc2)cc1 returned TDP43 rescue 8.91µM*, Abeta rescue inactive, IDH1 R132H inh 4.6%, FUS yeast rescue inactive, LDHA block -5.2 and aSyn yeast inh 2.1%.
`CCOC(=O)c1sc(N)c(C#N)c1COC(=O)C12CC3CC(CC(O)(C3)C1)C2` gave LDHA block 7.9.
CC1CCCCN1S(=O)(=O)c1ccc2nc(N3CCCCCC3)ccc2c1 (stereo not given) was read as LDHA block 5.2.
Screening O=C(O)CSc1nc2ccccc2nc1N1CCCCC1 returned TDP43 rescue 20µM*, Abeta rescue inactive, IDH1 R132H inh 0.9%, FUS yeast rescue inactive and LDHA block -17.2.
For COc1ccc(OCC(=O)O/N=C(\N)c2ccc(OC)cc2)cc1 the results were TDP43 rescue 1.6%, Abeta rescue inactive, IDH1 R132H inh 1.0%, FUS yeast rescue inactive, LDHA block -3.3 and aSyn yeast inh 1.1%.
CC(C)(C)c1ccc(Cn2cnc(-c3ccc([N+](=O)[O-])cc3)c2)cc1 was read as TDP43 rescue 31.6µM*, Abeta rescue inactive, IDH1 R132H inh 7.5%, LDHA block 5.7 and aSyn yeast inh 3.8%.
Screening Cc1oc2c(c1C(=O)Nc1ccc(C(=O)O)cc1)CCCC2 returned TDP43 rescue 12.6µM*, Abeta rescue inactive, IDH1 R132H inh 0.8%, FUS yeast rescue inactive, LDHA block -4.9 and aSyn yeast inh 16.7%.
For COc1ccc(C2C(C#N)=C(N)N(c3ccccc3)C3=C2C(=O)CCC3)cc1Cn1cc([N+](=O)[O-])cn1 (stereo not given) the results were TDP43 rescue -12.2%, Abeta rescue inactive, IDH1 R132H inh 0.0%, FUS yeast rescue 25.1µM*, LDHA block -0.1 and aSyn yeast inh -10.3%.
C=CCc1c(C)nc(Nc2nc(C)c3cc(CC)ccc3n2)[nH]c1=O was read as LDHA block -1.5.
Screening COc1ccc(C2N(c3ccc(Cl)cc3)N=C(C(C)=O)N(C)N2C(C)=O)cc1 (stereo not given) returned TDP43 rescue 22.4µM*, Abeta rescue inactive, IDH1 R132H inh -8.3%, FUS yeast rescue inactive, LDHA block -3.5 and aSyn yeast inh 2.4%.
For O=c1[nH]c(-c2ccco2)nc2sc3c(c12)CCCC3 the results were TDP43 rescue 17.8µM*, Abeta rescue inactive, IDH1 R132H inh 3.9%, LDHA block -2.8 and aSyn yeast inh -6.8%.
For COc1cccc2sc(N3CCN(C(=O)C4COc5ccccc5O4)CC3)nc12 (stereo not given) the results were TDP43 rescue inconclusive, Abeta rescue inactive, IDH1 R132H inh 6.0%, FUS yeast rescue inactive, LDHA block -1.7 and aSyn yeast inh 20.3%.
Screening Cc1ccc(C(C(=O)NC2CCCC2)N(C(=O)CCC(=O)Nc2cc(C)on2)c2ccccc2)cc1 (stereo not given) returned TDP43 rescue 6.8%, Abeta rescue inactive, IDH1 R132H inh 3.9%, FUS yeast rescue inactive, LDHA block 3.1 and aSyn yeast inh 0.0%.
`Cc1ccc(C(=O)N2CCN(S(=O)(=O)c3ccccc3[N+](=O)[O-])CC2)o1` gave TDP43 rescue 6.2%, Abeta rescue inactive, IDH1 R132H inh 0.5%, FUS yeast rescue inactive, LDHA block -10.1 and aSyn yeast inh -0.9%.
Cc1ccc(CN(C)C(=O)c2cccc(S(=O)(=O)N3CCc4ccccc4C3)c2)o1 was read as TDP43 rescue 35.5µM*, Abeta rescue inactive, IDH1 R132H inh -6.8%, FUS yeast rescue inactive, LDHA block -0.3 and aSyn yeast inh 1.6%[1.84 µM].
`Cc1ccn2c(=O)nc(SCC(=O)Nc3cccc4ccccc34)nc2c1` gave TDP43 rescue -1.8%, Abeta rescue inactive, IDH1 R132H inh 0.0%, FUS yeast rescue 22.4µM*, LDHA block 4.4 and aSyn yeast inh 15.3%.
COCCn1c(SCc2cccc([N+](=O)[O-])c2)nc2ccccc2c1=O was read as TDP43 rescue 17.8µM*, Abeta rescue inactive, IDH1 R132H inh -10.4%, FUS yeast rescue inactive, LDHA block -1.2 and aSyn yeast inh 2.2%.
Cc1ccccc1S(=O)(=O)NC(=O)C1(C)CCN1C(=O)C1(c2ccc(Cl)cc2)CCC1 (stereo not given) was read as TDP43 rescue 25.1µM*, Abeta rescue inactive, FUS yeast rescue inconclusive, LDHA block -2.4 and aSyn yeast inh -22.6%.
Screening Cc1ccc(C)c(Cn2c(-c3cccs3)nc3ccccc32)c1 returned TDP43 rescue 20µM*, Abeta rescue inactive, IDH1 R132H inh -1.6%, FUS yeast rescue inactive and LDHA block -1.3.
For COc1ccc(OC)c(NS(=O)(=O)c2ccc(Br)s2)c1 the results were TDP43 rescue 22.4µM*, Abeta rescue inactive, IDH1 R132H inh 17.0%, FUS yeast rescue inactive and LDHA block 5.6.
Screening O=c1oc2cc(O)ccc2c2c1CCCC2 returned TDP43 rescue 12.6µM*, Abeta rescue inactive, IDH1 R132H inh 3.3%, FUS yeast rescue inactive, LDHA block 1.1 and aSyn yeast inh 14.5%.
`O=C(OCc1cc(=O)oc2cc3c(cc12)CCC3)C1CCCO1` (stereo not given) gave LDHA block 1.5.
`CC(C)(C)N1C(=O)[C@H]2[C@@H](c3ccc(Br)cc3)N3C(=O)N(c4ccccc4)C(=O)[C@@]3(Cc3ccccc3)[C@H]2C1=O` gave TDP43 rescue -4.4%, Abeta rescue inactive, IDH1 R132H inh 11.5%, FUS yeast rescue inconclusive, LDHA block -4.7 and aSyn yeast inh 13.8%.
